Drawing on PubChem BioAssay, this text covers z-score for 36 compounds.

A number with no mark means an inactive call. Activity calls are given as the source filed them.

A short description of this assay: plasmodial surface anion channel blockers, osmotic lysis – cell-based, P. falciparum Indochina, OD700, 1 h, primary screen (AID 1154). The settings on record: P. falciparum Indochina infected RBC osmotic lysis, higher = more signal, called active from +8 up or from −8 down.
With `CO[C@H]1COC(=O)[C@H](CCSC)NC(=O)CC=C[C@@H](C)[C@H](OC)COC(=O)[C@@H](OCc2ccccc2)C=C[C@@H]1C`, the z-score was 0.463.

Regarding `COC(=O)[C@H](C)NC(=O)CCC1CC(OC(=O)NCCc2ccc(F)cc2)CC2(CCCC(COC(=O)NCCc3ccccc3OC)O2)O1` (stereo partly specified), the z-score was 6.98.

Regarding `CC(C)CN1CCc2nc(-c3ccccc3)c3c(c2C1)CO[C@@H](C)C3`, the z-score is 1.56.

As for `CC(C)[C@@H](OCc1ccccc1)[C@H](C)CON=C1[C@H]2CCn3c(=O)n(-c4ccccc4)c(=O)n3[C@H]2[C@H](O)[C@@H]2O[C@H]12`, the z-score is 0.509.

Consider `CON=C(C)CCN1CCc2nc(-c3ccccc3)c(-c3ccccc3)cc2C1`, for which the z-score was 3.74.

Take `COc1ccc(OC[C@H]2CN3[C@@H](CC[C@@H](C)[C@@H]3c3ccc(Br)cc3)C(=O)O2)cc1`: the z-score is 2.04.

Consider `O=C(NN=C1C[C@@H](O)[C@@H](O)[C@@H]2[C@@H]3C(=O)N(c4ccc(F)cc4F)C(=O)[C@@H]3CC[C@H]12)OCc1ccccc1`, for which the z-score is 10.1 (active).

In the case of `COC(=O)[C@H](C)NC(=O)CCC1CC(OC(=O)NCc2cccc3ccccc23)CC2(CCCC(COC(=O)NCc3ccccc3)O2)O1` (stereo partly specified), the z-score was 0.385.

As for `O=C1C2=CC[C@H]3C(=O)N(C4CCCCC4)C(=O)[C@H]3[C@H]2[C@H](O)[C@@H]2O[C@H]12`, the z-score was -0.0599.

As to `C#CCCCON=C1C[C@@H](O)[C@@H](O)[C@@H]2[C@@H]3C(=O)N(C[C@@H]4CCCO4)C(=O)[C@@H]3CC[C@H]12`, the z-score is 0.515.

Take `O=C1[C@H]2CCn3c(=O)n(-c4ccccc4)c(=O)n3[C@H]2[C@H](O)[C@@H]2O[C@H]12`: the z-score was -0.132.

Regarding `CC(=O)OC[C@H]1O[C@H](CC=NOCC[C@@H]2C=C[C@H](OC(C)=O)[C@@H](COC(C)=O)O2)C=C[C@@H]1OC(C)=O`, the z-score is 0.421.

As to `CCCNC(=O)OC[C@H]1O[C@H](CCON=C[C@@H](C)[C@H](OCc2ccccc2)C(C)C)C=C[C@@H]1Oc1ccc(OC)cc1`, the z-score is 1.77.

For `CC(CCC(=O)OC[C@H]1O[C@H](C#Cc2ccccc2)C=C[C@@H]1Oc1ccc(C)cc1)=NOC(C)CN1CCCCc2nc(C)c(C)cc21` (stereo partly specified), the z-score was 4.27.

`CCN1C(=O)[C@H]2[C@H]3[C@H](O)[C@H](O)CC(=NNC(=O)OCc4ccccc4)[C@H]3CC[C@H]2C1=O`: the z-score is 1.26.

Consider `CO[C@@H](C(C)C)[C@@H](C)C1OC(=O)CC1O` (stereo partly specified), for which the z-score is -0.315.

With `CC(C)=NOC(C)CN1CCCc2nc(C)c(C)cc21` (stereo unspecified), the z-score is 0.421.

Take `CO[C@@H]1[C@H](O)CO[C@H]1C=Cc1ccccc1`: the z-score was 2.7.

Regarding `COc1ccc(O[C@H]2C=C[C@@H](C#Cc3ccccc3)O[C@@H]2CO)cc1`, the z-score is 2.26.

As to `CC(CCC(=O)OC[C@H]1O[C@H](C#Cc2ccccc2)C=C[C@@H]1Oc1ccc(C)cc1)=NOC[C@@H](C)[C@H](OCc1ccccc1)C(C)C`, the z-score is 0.551.

As to `CC(CCN1CCc2nc(-c3ccccc3)c(-c3ccccc3)cc2C1)=NOC(C)CN1CCCc2nc(C)c(C)cc21` (stereo unspecified), the z-score was 3.04.

On to `CCOC(=O)[C@H](CC(C)C)NC(=O)CCC1CC(OC(=O)NCc2ccc3c(c2)OCO3)CC2(CCCC(COC(=O)NCCc3ccc(Cl)cc3)O2)O1` (stereo partly specified), for which the z-score was 1.83.

Consider `CC(=O)OC[C@H]1O[C@@H](ON=C(C)CCC(=O)OC[C@H]2O[C@H](C#Cc3ccccc3)C=C[C@@H]2Oc2ccc(C)cc2)[C@H](OC(C)=O)[C@@H](OC(C)=O)[C@@H]1OC(C)=O`, for which the z-score was 2.56.

Regarding `CC(C)CON=C1C[C@@H](O)[C@@H](O)[C@@H]2[C@@H]3C(=O)N(c4ccc(F)cc4F)C(=O)[C@@H]3CC[C@@H]12`, the z-score was 1.3.

In the case of `CCOC(=O)CCN1C(=O)[C@H]2[C@H]3[C@H](O)[C@H](O)CC(=NO[C@@H]4O[C@H](CO)[C@@H](O)[C@H](O)[C@H]4O)[C@H]3CC[C@H]2C1=O`, the z-score is -0.266.

Turning to `CCOC(=O)[C@H](Cc1ccccc1)NC(=O)CCC1CC(OC(=O)NCc2cccc3ccccc23)CC2(CCCC(COC(=O)NCCc3ccc(Cl)cc3)O2)O1` (stereo partly specified), the z-score is 7.28.

Take `CCN1C(=O)[C@H]2[C@H]3[C@H](O)[C@H](O)CC(=NOC[C@@H](O)COCc4ccco4)[C@H]3CC[C@H]2C1=O`: the z-score is -0.392.

As for `C#CCCCON=C1C[C@@H](O)[C@@H](O)[C@@H]2[C@@H]3C(=O)N(C4CCCCC4)C(=O)[C@@H]3CC[C@@H]12`, the z-score is 1.17.

With `COC(=O)[C@H](CCSC)NC(=O)CC=C[C@@H](C)CO`, the z-score was 0.291.

Consider `CCc1cc2c(nc1CC)CCN(CCC(C)=NO[C@@H]1O[C@H](COC(C)=O)[C@@H](OC(C)=O)[C@H](OC(C)=O)[C@H]1OC(C)=O)C2`, for which the z-score was -0.451.

Consider `CO[C@H]1COC(=O)[C@H](C)COC(=O)[C@H](C)NC(=O)CC=C[C@H]1C`, for which the z-score is 0.212.

As to `COC(=O)[C@H](C)NC(=O)CCC1CC(OC(=O)NCc2ccc3c(c2)OCO3)CC2(CCCC(COC(=O)NCCCN3CCCC3=O)O2)O1` (stereo partly specified), the z-score was -0.881.

On to `COc1ccc(COC(=O)NN=C2C[C@@H](O)[C@@H](O)[C@@H]3[C@@H]4C(=O)N(C[C@@H]5CCCO5)C(=O)[C@@H]4CC[C@@H]23)cc1`, for which the z-score was 3.44.

For `COc1ccc(COC(=O)NN=C2C[C@@H](O)[C@@H](O)[C@@H]3[C@@H]4C(=O)N(C(C)(C)C)C(=O)[C@@H]4CC[C@@H]23)cc1`, the z-score was 0.339.

Consider `CCOC(=O)[C@H](CC(C)C)NC(=O)CCC1CC(OC(=O)NCc2ccc3c(c2)OCO3)CC2(CCCC(COC(=O)NCc3ccccc3)O2)O1` (stereo partly specified), for which the z-score is 7.67.

With `CC(C)[C@H](NC(=O)OC(C)(C)C)[C@@H](O)CC(=O)C(C)(C)C`, the z-score is -0.0522.
